# Kir21 inh = inhibitors of mouse Kir2.1 inward-rectifier potassium channel. hit rate 0.85% among 310,000. B-score at 10 µM. HEK293-Kir2.1, FluxOR thallium flux fluorescence; active compounds read low;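 active means fluorescence ratio B-score at or below minus 3 SD of library scores, with starting-brightness B-score within 2 SD, cut at about -4.2 in these data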;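 further: channel flux triggered by added potassium and thallium sulfate stimulus; B-score of peak minus minimum fluorescence over baseline after thallium stimulus; more negative B-score means stronger Kir2.1 block with less thallium influx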
# TMEM16A act = activates or potentiates the mouse TMEM16A chloride channel. HEK293 TMEM16A/YFP-H148Q/I152L, iodide quench fluorescence; active compounds read low. hit rate 0.3% among 340,000. B-score at 10 µM. AID 623877. Q8BHY3;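 active means fluorescence-ratio B-score plate-corrected deviation score at least 3 library SD below zero, with starting fluorescence score within 5 deviations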;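 further: channel opened by trigger with iodide after compound preincubation; score built on the fluorescence ratio of max minus min over baseline; more negative score means more quench and so TMEM16A activation or potentiation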
# Target sequence (Q8BHY3 whole entry, looked up): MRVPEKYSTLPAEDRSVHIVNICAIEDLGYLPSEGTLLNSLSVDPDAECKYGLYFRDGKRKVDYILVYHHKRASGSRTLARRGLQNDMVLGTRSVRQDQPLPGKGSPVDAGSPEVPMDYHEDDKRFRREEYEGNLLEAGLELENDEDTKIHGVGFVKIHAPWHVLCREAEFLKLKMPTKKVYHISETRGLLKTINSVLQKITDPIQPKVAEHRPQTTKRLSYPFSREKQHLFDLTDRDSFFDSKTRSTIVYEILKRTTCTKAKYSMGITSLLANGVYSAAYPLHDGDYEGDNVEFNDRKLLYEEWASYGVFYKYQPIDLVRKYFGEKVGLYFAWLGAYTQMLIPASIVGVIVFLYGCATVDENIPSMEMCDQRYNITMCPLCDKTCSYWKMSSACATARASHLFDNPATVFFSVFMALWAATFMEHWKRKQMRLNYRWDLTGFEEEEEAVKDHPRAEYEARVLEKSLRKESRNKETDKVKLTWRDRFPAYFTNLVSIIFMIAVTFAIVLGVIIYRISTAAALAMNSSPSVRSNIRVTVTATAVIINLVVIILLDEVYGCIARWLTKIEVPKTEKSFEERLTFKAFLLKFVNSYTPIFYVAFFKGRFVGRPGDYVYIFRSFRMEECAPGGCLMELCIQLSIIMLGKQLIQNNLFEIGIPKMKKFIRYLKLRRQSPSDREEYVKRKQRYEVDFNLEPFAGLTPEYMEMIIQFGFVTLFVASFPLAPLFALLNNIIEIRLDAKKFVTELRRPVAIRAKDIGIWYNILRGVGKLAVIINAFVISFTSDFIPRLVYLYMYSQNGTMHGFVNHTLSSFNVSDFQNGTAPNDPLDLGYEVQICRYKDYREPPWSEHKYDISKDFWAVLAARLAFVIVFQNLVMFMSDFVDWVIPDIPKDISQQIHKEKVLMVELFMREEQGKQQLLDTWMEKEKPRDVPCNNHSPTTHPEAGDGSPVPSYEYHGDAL
# CHT inh = inhibitors of human choline transporter CHT; Q9GZV3; CHT-expressing cells, membrane potential dye, choline response; active compounds read low; B-score at 10 µM; hit rate 0.86% among 310,000; AID 488975;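 active means B-score over 3 SD under the library average, and starting fluorescence ratio not unusually high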;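 further: choline stimulus applied at its EC90 after an EC20 pre-addition; B-score computed on integrated fluorescence ratio after choline addition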
# CHT allo act = allosteric activators of human choline transporter CHT. Q9GZV3. CHT-expressing cells, membrane potential dye, choline EC20; active compounds read high; LV-AA mutant CHT in HEK293 cells. B-score at 10 µM. hit rate 0.49% among 310,000;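 active means initial fluorescence not abnormally high and integrated response B-score, plate-corrected, over 3 SD above library mean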
# GPR7 antagonist = blocks human GPR7 receptor signaling. P48145. inhibition, % at 4.4 µM. GPR7-expressing cells, fluorescence antagonist assay. hit rate 1.1% among 290,000. AID 1861; in the data active means inhibition above about 16%, passing the limit was not always enough;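 further: cells stimulated with the agonist NPW; 0% = agonist with vehicle and 100% = vehicle without agonist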
# TMEM16A inh = mouse TMEM16A channel inhibition, primary screen. normalized B-score (activity score, 25-100; higher = stronger inhibition) at 10 µM. hit rate 1.2% among 310,000. Q8BHY3. HEK293 TMEM16A/YFP iodide influx fluorescence, ionomycin;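 active means ratio plate-corrected score three or more library SD toward inhibition, starting fluorescence score within five deviations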;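 further: score derived from kinetic fluorescence span divided by baseline fluorescence per well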
# An asterisk follows results filed as active; i = inactive; . = no result shown. Rows were chosen to be rich in hits. Some 3.7% of all compounds tested hit in one or more screens of this group.
SMILES,Kir21 inh,TMEM16A act,CHT inh,CHT allo act,GPR7 antagonist,TMEM16A inh
Cc1nnc(NC(=O)c2ccc(S(=O)(=O)N(C)c3ccccc3)cc2)s1,.,i,.,.,.,.
COc1ccc(NC(=O)CN(C)C(=O)C(C)Oc2ccc(Br)cc2)cc1 (stereo not drawn),0.39,i,i,i,.,i
COc1ccc(N2CCN(S(=O)(=O)c3c(C)n(C)c(=O)n(C)c3=O)CC2)cc1,-2.3,i,i,i,-9,i
Cc1ccc(S(=O)(=O)N2[C@@H](c3ccccc3)C(C(=O)O)=CC[C@H]2c2ccc(C(C)C)cc2)cc1,.,i,i,i,.,100*
Cc1ccc(S(=O)(=O)N2CCC(=O)N(C(COCc3cccc(Cl)c3)Cc3ccccc3)CC2)cc1 (stereo not drawn),0.38,-11*,i,i,-5,i
COc1ccc(N(C(=O)Nc2ccc(Cl)cc2)C2=NCCC2)cc1,0.84,i,i,i,-17,25*
c1ccc(Nc2ccnc(Nc3ccccc3)n2)cc1,-1,i,i,i,-15,25*
COc1ccc(C(=O)NNC(=S)NC(=O)C(C)(C)C)cc1,1.7,i,i,i,16,25*
COc1ccc(S(=O)(=O)Nc2ccc(Cc3ccncc3)cc2)cc1OC,-2.2,i,i,i,2,25*
CC1CN(CCCSc2ccc(Cl)cc2)CC(C)O1 (stereo not drawn),-0.02,i,i,i,-3,i
Cc1ccc(S(=O)(=O)n2nc(OC(=O)c3c(-c4ccccc4Cl)noc3C)cc2N)cc1,1.1,i,i,i,-12,i
O=C(NNC(=O)c1cc(-c2ccccc2)nc2ccccc12)Nc1cccc(Cl)c1,1.2,i,i,i,8,100*
COc1cccc(CN(C)C(=O)c2ccc(Cl)c(S(=O)(=O)N3CCCCCC3)c2)c1OC,.,i,.,.,.,.
CC(C)C(NCC(=O)Nc1ccccc1C(=O)NC1CC1)c1ccccc1 (stereo not drawn),.,i,.,.,.,.
COc1ccccc1NC(=O)CSc1nnc(-c2ccc(C)cc2)o1,-1.6,i,i,i,3,i
CCC1(CC(C)C)SC(N)=NC1=O (stereo not drawn),.,i,.,.,.,.
CC(=O)N1CCN(S(=O)(=O)c2cccc(C(=O)N(C)Cc3ccc(C)o3)c2)CC1,.,i,.,.,.,.
O=c1[nH]c2ccccc2[n+]([O-])c1-c1ccccc1,1.4,i,i,i,-10,i
Cc1cccc(OCC(=O)NC(Cc2c[nH]c3ccccc23)C(=O)O)c1C (stereo not drawn),-0.08,i,i,i,-13,i
N=c1c2c(-c3ccccc3)c(-c3ccccc3)n(Cc3ccco3)c2ncn1CCO,-9.9*,i,i,i,13,i
CCOc1c(Br)cc(CNC2CCCCCCC2)cc1OC,-4.3*,i,i,i,20,i
COc1ccc(C)cc1NC(=O)c1nn(C)cc1Br,0.83,i,i,i,-4,i
Cn1cnnc1SCCCN1C(=O)c2cccc3cccc(c23)C1=O,0.02,i,i,i,-10,i
OCCCNCc1ccc(N(c2ccccc2)c2ccccc2)cc1,-12*,i,i,i,5,i
Cc1ccc(S(=O)(=O)N(C)C)cc1NC(=O)c1cc(=O)[nH]c2ccccc12,0.01,-6.6*,i,i,-11,i
SMILES,Kir21 inh,TMEM16A act,CHT inh,CHT allo act,GPR7 antagonist,TMEM16A inh
CCOC(=O)C(CN1CCCC1)c1ccccc1 (stereo not drawn),0.01,i,i,i,.,i
COc1ccccc1OCCCCN1CCC(C)CC1,-0.01,i,i,i,-2,i
Cc1nccn1CCCNC(=O)C1CCC(=O)N(Cc2ccccc2F)C1 (stereo not drawn),-0.58,i,i,i,4,i
N#Cc1c(-n2cccc2/C=N/O)sc2c1CCCC2,-9.8*,i,i,i,9,i
CN1CCN(C(=S)c2cn(CCOc3ccccc3F)c3ccccc23)CC1,-0.13,i,i,i,11,i
Cc1cccc(-c2cc(C(=O)NCCCn3ccnc3)c3ccccc3n2)c1,.,.,.,.,-10,.
O=C(Nc1ccc([N+](=O)[O-])cc1Cl)c1cc(Cl)ccc1O,.,i,i,i,.,100*
O=C(c1ccco1)N1CCN(c2ncnc3scc(-c4ccccc4)c23)CC1,-2.3,i,i,i,14,i
COc1ccc(CC2(C)OC(c3ccccc3)=NN2C(C)=O)cc1 (stereo not drawn),-6.3*,i,i,i,0,i
CN(C(=O)c1ccc(NC(=O)Cc2ccc(NC(=O)C3CCCN(C(=O)CCc4ccccc4)C3)cc2)cc1)C1CC1 (stereo not drawn),.,i,.,.,.,.
CCN(CCO)Cc1csc2ccc(C(C)(C)C)cc12,-7*,i,i,i,-1,i
O=C(CN1CCC(C(O)(c2ccccc2)c2ccccc2)CC1)Nc1ccccc1,-4.8*,i,i,i,3,i
O=c1cc(-c2ccccc2)[nH]n1-c1ccc([N+](=O)[O-])cc1,-0.21,i,i,i,4,100*
Oc1ccccc1CNc1nc2ccccc2n1CCN1CCCCC1,-1.5,i,i,i,1,i
Cc1ccccc1OCc1occc1C(=O)Nc1cccc(-n2cnnn2)c1,-0.87,i,i,i,0,i
C=CCc1ccc(OCCN2CCc3ccccc3C2)c(OC)c1,-10*,i,i,i,-6,i
Cc1ccc(C(=O)O)cc1N1C(=O)c2cccc3c([N+](=O)[O-])ccc(c23)C1=O,-0.61,i,-5*,i,-13,i
CC(=O)Nc1cc(=O)c2cccnc2[nH]1,.,i,.,.,.,.
CCOP(=O)(OCC)C(C)(C)NC(=O)Nc1ccc(Cl)c(Cl)c1,-0.03,i,i,i,-4,i
CCC(Oc1ccccc1)C(=O)Nc1ncc([N+](=O)[O-])s1 (stereo not drawn),-0.98,i,i,i,-12,25*
Cc1ccc(-c2cc(C(=O)O)c3cc(Br)ccc3n2)o1,0.14,i,i,i,3,i
CCCc1c(C(=O)NNc2cccc(Cl)c2)cnn1-c1ccccc1,0.38,i,i,i,-28,i
COc1ccc(CN(C)C(=O)c2ccc(OCC(=O)Nc3cccc(C(F)(F)F)c3)c(OC)c2)c(OC)c1,-0.77,i,i,i,.,100*
Cc1cc(C)cc(C(=O)OCC(=O)NCc2cccs2)c1,-1.7,i,i,i,26*,i
CC(C)(C)c1ccc(-c2nnc(SCC(=O)c3ccc4c(c3)OCCO4)o2)cc1,1.8,i,i,i,2,100*

# Source: PubChem
